The target in experiment [1] is Acetylcholinesterase (Homo sapiens) (UniProt P22303). Nature of the experiment: Acetylcholinesterase (AChE) small molecule antagonists: colormetric cell-based qHTS assay (AID 1347395). Further: nearly all actives have a fitted effect of over 30% in size. Further: potency means the concentration at half of the fitted maximal effect. The method, boiled down:
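SH-SY5Y cells, plated overnight at 37 C, were exposed to compounds for 30 min at 37 C and 5% CO2. Acetylthiocholine plus DTNB was then added, and thiocholine from endogenous AChE was quantified colorimetrically after 90 min at 37 C.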

The target is the same in experiment [2]. In words: Acetylcholinesterase (AChE) small molecule antagonists: enzyme-based qHTS assay (AID 1347397). Further: nearly all actives have a fitted effect of over 55% in size. The following applies: Potency: AChE enzyme activity inhibition; outcome: AChE enzyme activity inhibition. A digest of the protocol:
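Tox21 library chemicals are tested in qHTS format against recombinant human AChE. The enzyme, dispensed at 50 mU/mL, sits with compound for 30 min at room temperature. A DTNB–acetylthiocholine cocktail follows, and colour is read after 10 min.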
(In general: Quantitative high-throughput screening tests each substance at several concentrations.)

The target is the same in experiment [3]. Nature of the experiment: Acetylcholinesterase (AChE) small molecule antagonists: fluorescence cell-based qHTS assay (AID 1347398). Further: nearly all actives have a fitted effect of over 50% in size. Further: potency means the concentration at half of the fitted maximal effect. The conditions noted are these: Potency: AChE activity; outcome: AChE activity. The method, boiled down:
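Cellular AChE inhibition: SH-SY5Y cells treated with test chemical for 30 min at 37 C, then acetylthiocholine hydrolysis followed over 40 min at room temperature via thiocholine-reactive Thiolite Green fluorescence (490/520 nm).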

Experiment [4] has the same target. Nature of the experiment: Acetylcholinesterase (AChE) small molecule antagonists: enzyme-based qHTS assay with human liver microsomes (AID 1347399). Further: nearly all actives have a fitted effect of over 60% in size. The following applies: Potency: qHTS inhibition; outcome: qHTS inhibition. A digest of the protocol:
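Recombinant human AChE (50 mU/mL in the enzyme mix) and human liver microsomes (0.25 mg/mL final) were preincubated with compound and NADPH (0.25 mg/mL final) for 30 min at 37 C. Acetylthiocholine/DTNB was then added; thiocholine was read colorimetrically after 10 min at room temperature.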

“And” between values parts separate entries of the source, which are not always exact repeats. Equal entries are not always repeated. Results filed as inconclusive are left out. Some structures have more than one record in an assay (separate samples or runs), and their calls can disagree. The source made the active and inactive calls. The call rests on the fitted dose curve.
On the % scale 0 is the no-effect control and ±100 the full control effect.

Acetylcholinesterase (Homo sapiens), sequence (P22303 whole entry, looked up): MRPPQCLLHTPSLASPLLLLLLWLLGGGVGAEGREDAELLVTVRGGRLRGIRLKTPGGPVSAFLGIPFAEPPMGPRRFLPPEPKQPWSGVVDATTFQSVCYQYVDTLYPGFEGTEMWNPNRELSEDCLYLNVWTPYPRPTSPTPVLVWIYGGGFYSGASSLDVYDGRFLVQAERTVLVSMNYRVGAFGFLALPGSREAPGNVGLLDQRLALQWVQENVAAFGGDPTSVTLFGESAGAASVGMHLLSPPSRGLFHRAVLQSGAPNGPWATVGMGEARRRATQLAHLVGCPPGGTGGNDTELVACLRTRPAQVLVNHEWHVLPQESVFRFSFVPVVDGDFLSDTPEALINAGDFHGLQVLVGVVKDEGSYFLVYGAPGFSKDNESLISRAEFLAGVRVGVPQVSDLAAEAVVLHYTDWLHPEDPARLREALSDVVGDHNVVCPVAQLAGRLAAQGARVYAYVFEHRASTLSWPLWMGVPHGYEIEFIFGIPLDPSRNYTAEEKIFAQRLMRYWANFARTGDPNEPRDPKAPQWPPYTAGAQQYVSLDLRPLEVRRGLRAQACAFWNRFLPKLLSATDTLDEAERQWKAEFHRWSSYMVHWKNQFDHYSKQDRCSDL

For `OC1OCCOC1O` (stereo not drawn), the Potency result in experiment [1], in experiment [2], in experiment [3] and in experiment [4] was “inactive” each time.
For `O=C(O)c1ccccc1`, the Potency in experiment [1] is 3.74 µM (active) and inactive. Further, the Potency result in experiment [2], in experiment [3] and in experiment [4] was “inactive” in each case.
On to `O=Nc1ccc(NO)cc1`, for which the Potency result in experiment [1], in experiment [2], in experiment [3] and in experiment [4] was “inactive” in each case.
On to `Cc1ncc(COP(=O)(O)O)c(C=O)c1O`, for which the Potency result in experiment [1], in experiment [2], in experiment [3] and in experiment [4] was “inactive” throughout.
Regarding `CCOC(C)OCC`, the Potency result in experiment [1], in experiment [2], in experiment [3] and in experiment [4] was “inactive” each time.
Take `NC(N)=NC(=O)c1nc(Cl)c(N)nc1N`: the Potency in experiment [1] is 35.8 µM (active) and 32.9 µM (active) and 27.5 µM (active); in experiment [3] it was 12.7 µM (active) and 32.9 µM (active). Besides, the Potency entry in experiment [2] and in experiment [4] was “inactive” throughout.
For `CC1(C)O[C@H]2CC(=O)OC[C@]23[C@H]2CC[C@@]4(C)[C@H](c5ccoc5)OC(=O)[C@H]5O[C@]54[C@]2(C)C(=O)C[C@@H]13`, the Potency entry in experiment [1], in experiment [2], in experiment [3] and in experiment [4] was “inactive” throughout.
Turning to `COc1ccc(C(=O)c2ccc(C)cc2)c(O)c1`, the Potency result in experiment [1], in experiment [2], in experiment [3] and in experiment [4] was “inactive” throughout.
Take `CC1(C)COCN1`: the Potency entry in experiment [1], in experiment [2], in experiment [3] and in experiment [4] was “inactive” each time.
For the compound `CCCC(C)CC` (stereo not drawn), the Potency result in experiment [1], in experiment [2], in experiment [3] and in experiment [4] was “inactive” throughout.
`CCCCCCCCCCCc1ccccc1`: the Potency result in experiment [1], in experiment [2], in experiment [3] and in experiment [4] was “inactive” each time.
Turning to `Cc1ccc(C(C)(C)C)c(O)c1`, the Potency entry in experiment [1], in experiment [2], in experiment [3] and in experiment [4] was “inactive” each time.
Consider `Cc1ccc2ccccc2n1`, for which the Potency entry in experiment [1], in experiment [2], in experiment [3] and in experiment [4] was “inactive” each time.
`NC(=O)Cn1c(=O)cc(CCN2CCN(c3nccc4sccc34)CC2)c2ccc(F)cc21`: the Potency in experiment [1] and in experiment [3] was 35.6 µM (active) each time. Moreover, the Potency entry in experiment [2] and in experiment [4] was “inactive” in each case.
In the case of `COCCCOc1cc(C[C@@H](C[C@H](N)[C@@H](O)C[C@H](C(=O)NCC(C)(C)C(N)=O)C(C)C)C(C)C)ccc1OC`, the Potency result in experiment [1], in experiment [2], in experiment [3] and in experiment [4] was “inactive” each time.
For the compound `O=C(CCCCCCCCC#CI)Oc1ccccc1`, the Potency entry in experiment [1], in experiment [2], in experiment [3] and in experiment [4] was “inactive” in each case.
As for `CN(CCOc1ccc(CC2SC(=O)NC2=O)cc1)c1ccccn1` (stereo not drawn), the Potency result in experiment [1], in experiment [2], in experiment [3] and in experiment [4] was “inactive” in each case.
As for `CC(Oc1c(Cl)cccc1Cl)C1=NCCN1` (stereo not drawn), the Potency entry in experiment [1], in experiment [2], in experiment [3] and in experiment [4] was “inactive” each time.
For the compound `O=[N+]([O-])c1ccccc1C(F)(F)F`, the Potency entry in experiment [1], in experiment [2], in experiment [3] and in experiment [4] was “inactive” throughout.
On to `O=C(c1ccccc1)c1ccccc1O`, for which the Potency entry in experiment [1], in experiment [2], in experiment [3] and in experiment [4] was “inactive” in each case.
For `CC(=O)N(CC(O)CO)c1c(I)c(C(=O)NCCO)c(I)c(C(=O)NCC(O)CO)c1I` (stereo not drawn), the Potency entry in experiment [1], in experiment [2], in experiment [3] and in experiment [4] was “inactive” throughout.
For the compound `CC(C)(C)C1=CC(=O)C=C(C(C)(C)C)C1=O`, the Potency entry in experiment [1], in experiment [2], in experiment [3] and in experiment [4] was “inactive” each time.
Regarding `O=C(NCc1ncc(C(F)(F)F)cc1Cl)c1c(Cl)cccc1Cl`, the Potency entry in experiment [1], in experiment [2], in experiment [3] and in experiment [4] was “inactive” in each case.
For `COCC(O)CO` (stereo not drawn), the Potency entry in experiment [1], in experiment [2], in experiment [3] and in experiment [4] was “inactive” in each case.
On to `CCCOC(=O)c1ccccc1`, for which the Potency entry in experiment [1], in experiment [2], in experiment [3] and in experiment [4] was “inactive” in each case.
Turning to `C=C(C)C(=O)OCCOCCOCCOC(=O)C(=C)C`, the Potency result in experiment [1], in experiment [2], in experiment [3] and in experiment [4] was “inactive” throughout.
Consider `c1cc(C(c2ccc(OCC3CO3)cc2)C(c2ccc(OCC3CO3)cc2)c2ccc(OCC3CO3)cc2)ccc1OCC1CO1` (stereo not drawn), for which the Potency entry in experiment [1], in experiment [2], in experiment [3] and in experiment [4] was “inactive” in each case.
Regarding `CCCCC(CC)COCCCN` (stereo not drawn), the Potency entry in experiment [1], in experiment [2], in experiment [3] and in experiment [4] was “inactive” each time.
Regarding `CC(=O)[C@@]1(O)CC[C@H]2[C@@H]3C[C@H](C)C4=CC(=O)C=C[C@]4(C)[C@@]3(F)[C@@H](O)C[C@@]21C`, the Potency entry in experiment [1], in experiment [2], in experiment [3] and in experiment [4] was “inactive” in each case.
With `O=C(OCC1(COC(=O)c2cccnc2)CCCC(COC(=O)c2cccnc2)(COC(=O)c2cccnc2)C1O)c1cccnc1`, the Potency result in experiment [1], in experiment [2], in experiment [3] and in experiment [4] was “inactive” in each case.
As for `CCCCCCCCCCCCCCCCCCN(C)C`, the Potency result in experiment [1], in experiment [2], in experiment [3] and in experiment [4] was “inactive” throughout.
For the compound `CC1CC(OC(=O)c2ccccc2O)CC(C)(C)C1` (stereo not drawn), the Potency result in experiment [1], in experiment [2], in experiment [3] and in experiment [4] was “inactive” throughout.
In the case of `CC(=O)Oc1ccc(C(=C2CCCCC2)c2ccc(OC(C)=O)cc2)cc1`, the Potency result in experiment [1], in experiment [2], in experiment [3] and in experiment [4] was “inactive” each time.
Consider `CC(C)CCOCCC(C)C`, for which the Potency entry in experiment [1], in experiment [2], in experiment [3] and in experiment [4] was “inactive” in each case.
Regarding `C/C(=C(\CCOP(=O)(O)O)SC(=O)c1ccccc1)N(C=O)Cc1cnc(C)nc1N`, in experiment [1], the activity, negative = inhibition was -0.469% [at 10.5 µM] (inactive). In addition, the activity change, negative = inhibition in experiment [2] was 0.584% [at 10.5 µM] (inactive); in experiment [3], 5.35% [at 10.5 µM] (inactive); in experiment [4] it was -1.26% [at 10.5 µM] (inactive).
As for `CC(C)(c1ccc(O)cc1)c1ccc(O)cc1`, the Potency result in experiment [1], in experiment [2], in experiment [3] and in experiment [4] was “inactive” each time.
Regarding `Cc1ccc(C(C)(C)O)cc1`, the Potency entry in experiment [1], in experiment [2], in experiment [3] and in experiment [4] was “inactive” in each case.

Values taken from PubChem BioAssay (Tox21).
